RGS12 GoLoco inh – blocks human Gai1 binding to RGS12 GoLoco peptide, red readout. actives 0.44% (n = 230,000). P63096. Gai1:RGS12 GoLoco peptide FP, rhodamine, 10 min. Potency, µM (titrated, usually from 61.6 µM), for inactives: at the highest dose activity, negative = inhibition, hits mostly inhibitors; active means well fitted inhibition curve with a large enough effect, not every such curve was filed as active; inactive means no such curve, though single readings can be large or run the other way; further: nearly all actives have a fitted effect of over 30% in size
Target sequence (P63096 whole entry, looked up): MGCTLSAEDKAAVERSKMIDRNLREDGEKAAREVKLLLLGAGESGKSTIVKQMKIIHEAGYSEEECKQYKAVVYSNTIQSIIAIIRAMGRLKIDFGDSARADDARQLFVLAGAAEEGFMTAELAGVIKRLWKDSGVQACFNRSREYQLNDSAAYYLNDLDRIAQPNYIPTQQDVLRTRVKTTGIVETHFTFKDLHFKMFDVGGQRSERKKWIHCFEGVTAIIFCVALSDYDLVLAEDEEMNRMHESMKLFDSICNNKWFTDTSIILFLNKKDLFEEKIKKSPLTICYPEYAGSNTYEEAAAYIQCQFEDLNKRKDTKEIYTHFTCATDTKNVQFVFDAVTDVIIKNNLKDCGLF
Tau fluor cs – counter-screen for tau fibril formation inhibitors; tau K18 P301L Alexa594 fluorescence, heparin fibrillization; Potency, µM (top dose mostly 57.7 µM), inactives show at the top dose activity change, negative = decrease; actives 0.93% (n = 280,000); AID 1463; further: nearly all actives have a fitted effect of over 55% in size
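Human tau K18 P301L (15 uM unlabeled, 0.24 uM Alexa 594-labeled) in 100 mM sodium acetate pH 7 with 20 uM heparin, 6 hr at 37 C. ThT 30 uM added, 1 hr ambient; Alexa 594 FP and total fluorescence read at 555/632 nm.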
TRb-SRC2 inh – TRbeta-SRC2 interaction inhibition; actives 0.065% (n = 280,000); AID 1469; TRbeta-SRC2 peptide binding, fluorescence polarization; receptor liganded with 1 µM T3; Potency, µM (highest dose often 106 µM), for the others: at the top dose activity change, negative = inhibition, most hits filed as inhibitors; P10828;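 further: plate controls were bound peptide for no effect and peptide without receptor for full effect; nearly all actives have a fitted effect of over 50% in size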
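Compounds were added to 0.6 uM TRb ligand-binding domain and 20 nM Texas Red-labeled SRC2 peptide in Tris buffer containing 1 uM T3, incubated 5 hr at ambient temperature, then read by fluorescence polarization.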
Tau FP inhib – inhibitors of human tau fibril formation; actives 0.39% (n = 280,000); Potency, µM (top dose mostly 57.7 µM), for inactives: top-dose activity, negative = inhibition, most hits filed as inhibitors; AID 1468; K18 P301L tau heparin fibrillization, Alexa594 FP, 6 h; P10636; further: nearly all actives have a fitted effect of over 55% in size
Target sequence (P10636 561-689 P618L limits assumed): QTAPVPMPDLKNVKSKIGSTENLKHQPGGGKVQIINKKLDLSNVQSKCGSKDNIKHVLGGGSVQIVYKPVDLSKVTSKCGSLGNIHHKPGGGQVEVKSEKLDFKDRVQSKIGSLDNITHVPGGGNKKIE
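Human tau K18 […] P301L fragment, 15 uM unlabeled plus 0.24 uM Alexa 594-labeled tau (final), with compound and 20 uM heparin in 100 mM sodium acetate pH 7; 6 hr at 37 C, then Alexa 594 FP read.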
TR SRC2 fluor cs – counter-screen for TRb-SRC2 inhibitors: fluorescence interference | actives 0.29% (n = 280,000) | AID 1479 | TRb/SRC2 Texas Red total fluorescence interference | Potency, µM (series often up to 106 µM), for the others: at the highest dose fluorescence change, negative = quenching; active means well fitted curve in either direction with a large enough effect; inconclusive means small, poorly fitted or top-dose-only effect
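Flags fluorescent or light-absorbing compounds by total fluorescence, S + 2P, at 555 nm excitation and 632 nm emission. Mixture: 20 nM Texas Red SRC2 peptide, 0.6 uM human TRb LBD, 1 uM T3, 5% DMSO; compound exposure 5 h at ambient temperature.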
Tau fibril ThT – blocks human tau fibril formation measured by thioflavin T; recombinant tau K18 P301L, heparin-induced fibrillization, ThT fluorescence; Potency, µM (top dose mostly 57.4 µM), for inactives: at the top dose activity, negative = inhibition, usual class: inhibitors; actives 2.1% (n = 270,000); AID 1460; further: nearly all actives have a fitted effect of over 55% in size
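Using a mix of unlabeled (15 uM) and Alexa 594-labeled (0.24 uM) tau K18 P301L, heparin-triggered fibrillization over 6 hr at 37 C was scored by ThT fluorescence.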
* marks the source's active call; other numbers are inactive results; [ ] = dose if it differs, or a comment. Rows were chosen to be rich in hits. Some 3.2% of all compounds tested hit in one or more screens of this group. Unless noted, the call rests on the fitted dose curve; in most records, active means well fitted curve in the direction sought with a large enough effect; inconclusive means small, poorly fitted or top-dose-only effect, or another doubt; inactive means no such curve, though single readings can be large; an effect the other way counts as inactive or inconclusive. Unless noted, on the % scale 0 is the no-effect control and ±100 the full control effect; potency means the concentration at half of the fitted maximal effect.

`COC/C=C/C1=CC2=CC(=O)C(C)(OC(=O)c3cnc4ccccc4n3)C(=O)C2=CN1Cc1ccc(OC)cc1` (stereo not drawn) gave RGS12 GoLoco inh 4.2%[14.2 µM], Tau fluor cs inconclusive, TRb-SRC2 inh 0.1%[11.2 µM], Tau FP inhib inconclusive, TR SRC2 fluor cs -3.9%[11.2 µM] and Tau fibril ThT 12.6µM*.
For CC(=O)NN1C(=O)/C(=C/c2ccc(Br)o2)SC1=S the results were RGS12 GoLoco inh 43.4%, Tau fluor cs inconclusive, TRb-SRC2 inh 21.5%, Tau FP inhib inconclusive, TR SRC2 fluor cs 16.6% and Tau fibril ThT 15.8µM*.
`COc1cccc([C@@H]2Oc3ccc(OC)cc3C(=O)[C@H]2OC(=O)Nc2ccc(C)c(Br)c2)c1` gave RGS12 GoLoco inh 4.1%, Tau fluor cs -22.2%, TRb-SRC2 inh -0.5%, Tau FP inhib -8.5%, TR SRC2 fluor cs -1.0% and Tau fibril ThT -12.0%.
For Cc1cc(C)c(S(=O)(=O)NCC(c2ccco2)S(=O)(=O)c2cccs2)c(C)c1 (stereo not drawn) the results were Tau fluor cs -10.3%, TRb-SRC2 inh -1.0%, Tau FP inhib -7.2%, TR SRC2 fluor cs -2.0% and Tau fibril ThT -1.8%.
`CC(C)(C)C(=O)N1CCN(c2ccc([N+](=O)[O-])c(NCc3cccnc3)c2)CC1` gave RGS12 GoLoco inh 1.7%, Tau fluor cs 3.7%, TRb-SRC2 inh 5.6%, Tau FP inhib 0.7%, TR SRC2 fluor cs -0.9% and Tau fibril ThT inconclusive.
OC[C@@H]1[C@@H](c2ccccc2)C(c2ccccc2)=NN1c1ccccc1 was read as RGS12 GoLoco inh 5.2%[88.7 µM], Tau fluor cs 12.6µM*[quencher], TRb-SRC2 inh 3.7%, Tau FP inhib inconclusive, TR SRC2 fluor cs -3.8% and Tau fibril ThT inconclusive.
Cc1ccc(O)c(CNc2cccc3cccnc23)c1 was read as RGS12 GoLoco inh 13.7%, Tau fluor cs 14.1µM*[quencher], TRb-SRC2 inh 1.4%, Tau FP inhib 2.5%, TR SRC2 fluor cs -1.0% and Tau fibril ThT inconclusive.
`COc1ccccc1CCNC(=O)Nc1cccc([N+](=O)[O-])c1` gave RGS12 GoLoco inh 10.0%, Tau fluor cs inconclusive, TRb-SRC2 inh -2.9%, Tau FP inhib -2.1%, TR SRC2 fluor cs -5.2% and Tau fibril ThT -15.2%.
For O=C(N/N=C/c1c[nH]c2ccccc12)c1ccncc1 the results were RGS12 GoLoco inh 2.3%, Tau fluor cs -16.0%, TRb-SRC2 inh -3.5%, Tau FP inhib 5.5%, TR SRC2 fluor cs -2.3% and Tau fibril ThT inconclusive.
For Cc1cc(C)cc(Nc2cc(C(=O)NCc3ccccc3)c3ccccc3n2)c1 the results were Tau fluor cs 3.55µM*[quencher], TRb-SRC2 inh 5.5%, Tau FP inhib inconclusive, TR SRC2 fluor cs -1.3% and Tau fibril ThT -12.8%.
`Cc1cccc(CCNC(=O)C2CCN(c3ncnc4c3nc3n4CCCCC3)CC2)c1` gave Tau fluor cs -1.1%, TRb-SRC2 inh 0.1%, Tau FP inhib 1.2%, TR SRC2 fluor cs 5.0% and Tau fibril ThT -1.8%.
`CCCn1c(O)c(C=Nc2ccccc2)sc1=S` gave RGS12 GoLoco inh -0.7%, Tau fluor cs inconclusive, TRb-SRC2 inh 6.6%, Tau FP inhib 12.1%, TR SRC2 fluor cs -1.0% and Tau fibril ThT -16.5%.
`CN(C)CCNC=C(C(=O)Nc1ccc(Cl)cc1Cl)C(=O)Nc1ccc(Cl)cc1Cl` gave RGS12 GoLoco inh 8.2%, Tau fluor cs inconclusive, TRb-SRC2 inh 0.6%, Tau FP inhib 10µM*, TR SRC2 fluor cs -9.0% and Tau fibril ThT 2.7%.
`Cc1cc(O)c(NC(=S)NC(=O)c2ccc(-c3ccc(Cl)cc3)o2)cc1C` gave RGS12 GoLoco inh -3.0%, Tau fluor cs 7.94µM*[quencher], TRb-SRC2 inh 27.0%, Tau FP inhib inconclusive, TR SRC2 fluor cs -27.0% and Tau fibril ThT 11.2µM*.
For CCCCCCCCCC[n+]1cccc2c3ccccc3ccc21 the results were RGS12 GoLoco inh 10µM*, Tau fluor cs 0.3%, TRb-SRC2 inh 3.3%, Tau FP inhib -10.0%, TR SRC2 fluor cs -0.5% and Tau fibril ThT -14.3%.
COc1ccc(/C=C/C(=O)C2C(=O)C=C(C)OC2=O)cc1O (stereo not drawn) was read as RGS12 GoLoco inh 16.0%, Tau fluor cs inconclusive, TRb-SRC2 inh 10.4%, Tau FP inhib -2.1%, TR SRC2 fluor cs -3.4% and Tau fibril ThT 25.1µM*.
`CCn1c(C)c2c([n+]1CC)CC(C)(C)CC2=O` gave RGS12 GoLoco inh 11.2µM*, Tau fluor cs -4.5%, TRb-SRC2 inh -18.4%, Tau FP inhib 2.7%, TR SRC2 fluor cs -0.4% and Tau fibril ThT -4.0%.
CCOc1ccccc1CNC(=O)C1CCN(C(=O)N2CCOc3ccc(Cl)cc32)CC1 was read as Tau fluor cs inconclusive, TRb-SRC2 inh 1.1%, Tau FP inhib inconclusive, TR SRC2 fluor cs -33.6% and Tau fibril ThT 31.6µM*.
`CCOC(=O)/C(C#N)=N/Nc1ccc(S(=O)(=O)N2CCc3ccccc32)cc1` gave RGS12 GoLoco inh 6.4%, Tau fluor cs inconclusive, TRb-SRC2 inh 5.1%, Tau FP inhib 2.1%, TR SRC2 fluor cs -1.0% and Tau fibril ThT inconclusive.
For O=C1NC(=O)c2c1c(-c1ccccc1)cc1[nH]c3ccc(O)cc3c21 the results were TRb-SRC2 inh 8.5% and TR SRC2 fluor cs -25.2%.
Screening COc1ccc(NC(=O)Nc2cc(-c3cn4cccnc4n3)ccc2OC)cc1 returned Tau fluor cs -25.8%, TRb-SRC2 inh 4.0%, Tau FP inhib -11.7%, TR SRC2 fluor cs -17.1% and Tau fibril ThT -7.2%.
`O=C(/C=C/c1ccccc1)NC(=O)c1ccccc1O` gave RGS12 GoLoco inh 11.2%, Tau fluor cs inconclusive, TRb-SRC2 inh 2.9%, Tau FP inhib 4.5%, TR SRC2 fluor cs -1.7% and Tau fibril ThT inconclusive.
C[C@H]1[C@H](C)CC[C@]2(C(=O)O)CC[C@]3(C)C(=CCC4[C@@]5(C)CC[C@H](O)C(C)(C)[C@@H]5CC[C@]43C)[C@H]12 (stereo partly drawn) was read as RGS12 GoLoco inh 0.7%, Tau fluor cs 7.0%, TRb-SRC2 inh -5.2%, Tau FP inhib -6.5%, TR SRC2 fluor cs -0.7% and Tau fibril ThT 3.1%.
O=c1oc(-c2ccc([N+](=O)[O-])cc2)nc2ccc(O)cc12 was read as RGS12 GoLoco inh 13.9%, Tau fluor cs inconclusive, TRb-SRC2 inh 2.3%, Tau FP inhib -5.5%, TR SRC2 fluor cs -5.8% and Tau fibril ThT 12.6µM*.
Screening O=C(O)CCN1C(=O)/C(=C/c2cn(-c3ccccc3)nc2-c2cccs2)SC1=S returned RGS12 GoLoco inh 9.1%, Tau fluor cs -0.7%[2.34 µM], TRb-SRC2 inh -4.5%, Tau FP inhib -3.1%[2.34 µM], TR SRC2 fluor cs 1.0% and Tau fibril ThT 3.9%.
For COc1ncc2nc(-c3ccc(F)cc3)c(=O)n(C)c2n1 the results were RGS12 GoLoco inh 21.2%.

Source: PubChem BioAssay
